Among all 5,500 compounds or so, about 2,000 (36%) were called active. Inconclusive results (about 18%) are left out. Rule as the data show it: active = normalized growth mostly below about 0.91 (no sharp cut-off); inconclusive = no clear call, values can overlap the other calls; inactive = mostly above about 0.92. Some of the results follow.
Experiment: chemical genetic growth profiling, strain panel (AID 1159580);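 also: tested at 20 µM; growth read once vehicle control cultures reached saturation at 30 °C; 1 = growth at the plate median or of vehicle wells; lower values mean less growth of the strain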
Details: S. cerevisiae deletion strains, growth OD

Measured: normalized growth

O=C(O)CC[C@@H](C(=O)O)N1C(=O)c2ccccc2C1=O
inactive: locus YAL040C, strain CLN3, stronger effect = lower value 0.987 | locus YCL061C, strain MRC1 (second series), stronger effect = lower value 1.01 | locus YDR150W, strain NUM1, stronger effect = lower value 1 | locus YDR363W, strain ESC2, stronger effect = lower value 0.987 | locus YER002W, strain NOP16, stronger effect = lower value 0.975 | locus YGR229C, strain SMI1, stronger effect = lower value 1 | locus YNL175C, strain NOP13, stronger effect = lower value 0.973 | locus YNL197C, strain WHI3, stronger effect = lower value 0.976 | locus YNL224C, strain SQS1, stronger effect = lower value 0.991 | locus YOR083W, strain WHI5 (second series), stronger effect = lower value 1.06

From PubChem BioAssay AID1159580 (chemical genetic matrix, 2015)
